Among the data in ChEMBL document CHEMBL1961873, “Compounds: GSK PKIS; Assays: Nanosyn kinase panel” (2012) are inhibition values, retold here.

Assay [1] concerns the target Sphingosine kinase 1 (Homo sapiens) (UniProt Q9NYA1). As to conditions: at 1 µM.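 Also: mean SPHK1 inhibition value reported from the GSK PKIS kinase panel screen.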
In assay [2] the target is T1, Sphingosine kinase 2 (Homo sapiens) (UniProt Q9NRA0).
T1 sequence (whole entry): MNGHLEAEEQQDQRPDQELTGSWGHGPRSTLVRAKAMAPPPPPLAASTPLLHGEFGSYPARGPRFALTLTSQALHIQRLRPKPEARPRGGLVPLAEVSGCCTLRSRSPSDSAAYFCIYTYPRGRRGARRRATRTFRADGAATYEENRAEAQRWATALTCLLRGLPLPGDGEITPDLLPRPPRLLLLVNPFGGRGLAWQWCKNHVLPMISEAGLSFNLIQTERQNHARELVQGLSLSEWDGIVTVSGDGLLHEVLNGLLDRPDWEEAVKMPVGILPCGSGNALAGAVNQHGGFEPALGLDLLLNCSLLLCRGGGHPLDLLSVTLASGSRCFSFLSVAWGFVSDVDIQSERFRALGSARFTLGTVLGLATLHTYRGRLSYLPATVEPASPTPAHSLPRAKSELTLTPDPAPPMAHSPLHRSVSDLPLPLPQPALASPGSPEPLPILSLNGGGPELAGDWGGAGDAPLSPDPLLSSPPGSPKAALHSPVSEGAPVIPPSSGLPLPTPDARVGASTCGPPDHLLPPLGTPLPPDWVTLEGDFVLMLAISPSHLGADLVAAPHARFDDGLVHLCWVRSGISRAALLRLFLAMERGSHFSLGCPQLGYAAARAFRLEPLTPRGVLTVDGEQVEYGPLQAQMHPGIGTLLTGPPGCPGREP
As to conditions: at 0.1 µM.

The target of assay [3] is T1, Sphingosine kinase 2 (Homo sapiens). As to conditions: at 1 µM.
In assay [4] the target is Casein kinase II subunit alpha (Homo sapiens) (UniProt P68400). To be noted: at 0.1 µM.
The target is the same in assay [5]. As to conditions: at 1 µM.
For assay [6], the target named is T2, Inhibitor of nuclear factor kappa-B kinase subunit alpha (Homo sapiens) (UniProt O15111).
T2 sequence (whole entry): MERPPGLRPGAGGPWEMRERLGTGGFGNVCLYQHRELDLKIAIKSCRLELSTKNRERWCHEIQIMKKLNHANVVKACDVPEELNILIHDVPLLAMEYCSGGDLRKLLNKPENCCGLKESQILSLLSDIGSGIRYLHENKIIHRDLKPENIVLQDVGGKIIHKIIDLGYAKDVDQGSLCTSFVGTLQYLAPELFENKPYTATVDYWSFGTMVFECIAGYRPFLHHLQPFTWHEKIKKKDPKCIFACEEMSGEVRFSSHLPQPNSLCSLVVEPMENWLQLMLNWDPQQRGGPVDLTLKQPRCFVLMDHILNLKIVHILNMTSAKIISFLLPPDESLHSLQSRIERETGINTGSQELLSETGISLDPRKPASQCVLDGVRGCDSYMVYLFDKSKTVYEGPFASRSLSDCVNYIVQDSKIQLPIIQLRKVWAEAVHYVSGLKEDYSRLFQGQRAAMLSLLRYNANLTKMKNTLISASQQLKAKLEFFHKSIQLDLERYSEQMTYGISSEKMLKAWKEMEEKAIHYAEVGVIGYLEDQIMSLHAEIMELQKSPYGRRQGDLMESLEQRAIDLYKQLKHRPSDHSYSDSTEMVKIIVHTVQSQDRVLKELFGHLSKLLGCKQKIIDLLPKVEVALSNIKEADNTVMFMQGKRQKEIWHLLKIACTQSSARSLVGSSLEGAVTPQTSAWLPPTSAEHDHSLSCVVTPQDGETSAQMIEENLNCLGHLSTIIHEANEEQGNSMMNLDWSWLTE
As to conditions: at 0.1 µM.

The target in assay [7] is T2, Inhibitor of nuclear factor kappa-B kinase subunit alpha (Homo sapiens). To be noted: at 1 µM.
Assay [8] addresses T3, Inhibitor of nuclear factor kappa-B kinase subunit beta (Homo sapiens) (UniProt O14920).
T3 sequence (whole entry): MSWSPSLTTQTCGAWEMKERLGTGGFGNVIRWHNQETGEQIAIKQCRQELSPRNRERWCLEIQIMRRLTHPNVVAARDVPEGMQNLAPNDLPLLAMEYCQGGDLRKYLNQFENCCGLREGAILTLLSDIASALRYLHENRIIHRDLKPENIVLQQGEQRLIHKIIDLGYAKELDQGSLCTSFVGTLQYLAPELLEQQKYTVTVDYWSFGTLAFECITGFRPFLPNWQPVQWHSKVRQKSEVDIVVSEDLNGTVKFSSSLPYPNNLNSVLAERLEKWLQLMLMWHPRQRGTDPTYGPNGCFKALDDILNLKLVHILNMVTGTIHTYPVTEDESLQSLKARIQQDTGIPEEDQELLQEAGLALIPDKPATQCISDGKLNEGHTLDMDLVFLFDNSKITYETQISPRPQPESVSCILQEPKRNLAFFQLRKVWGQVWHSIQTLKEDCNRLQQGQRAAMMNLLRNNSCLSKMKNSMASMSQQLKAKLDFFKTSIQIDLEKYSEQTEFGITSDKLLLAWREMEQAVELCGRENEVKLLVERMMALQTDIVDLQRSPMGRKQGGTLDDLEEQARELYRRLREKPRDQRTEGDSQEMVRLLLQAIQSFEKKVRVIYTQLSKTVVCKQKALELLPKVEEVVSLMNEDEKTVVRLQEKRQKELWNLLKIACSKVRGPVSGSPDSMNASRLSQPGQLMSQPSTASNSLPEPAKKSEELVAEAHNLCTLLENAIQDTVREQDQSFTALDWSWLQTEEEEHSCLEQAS
To be noted: at 0.1 µM.

Assay [9] concerns the target T3, Inhibitor of nuclear factor kappa-B kinase subunit beta (Homo sapiens). To be noted: at 1 µM.
Assay [10] concerns the target T4, Inhibitor of nuclear factor kappa-B kinase subunit epsilon (Homo sapiens) (UniProt Q14164).
T4 sequence (whole entry): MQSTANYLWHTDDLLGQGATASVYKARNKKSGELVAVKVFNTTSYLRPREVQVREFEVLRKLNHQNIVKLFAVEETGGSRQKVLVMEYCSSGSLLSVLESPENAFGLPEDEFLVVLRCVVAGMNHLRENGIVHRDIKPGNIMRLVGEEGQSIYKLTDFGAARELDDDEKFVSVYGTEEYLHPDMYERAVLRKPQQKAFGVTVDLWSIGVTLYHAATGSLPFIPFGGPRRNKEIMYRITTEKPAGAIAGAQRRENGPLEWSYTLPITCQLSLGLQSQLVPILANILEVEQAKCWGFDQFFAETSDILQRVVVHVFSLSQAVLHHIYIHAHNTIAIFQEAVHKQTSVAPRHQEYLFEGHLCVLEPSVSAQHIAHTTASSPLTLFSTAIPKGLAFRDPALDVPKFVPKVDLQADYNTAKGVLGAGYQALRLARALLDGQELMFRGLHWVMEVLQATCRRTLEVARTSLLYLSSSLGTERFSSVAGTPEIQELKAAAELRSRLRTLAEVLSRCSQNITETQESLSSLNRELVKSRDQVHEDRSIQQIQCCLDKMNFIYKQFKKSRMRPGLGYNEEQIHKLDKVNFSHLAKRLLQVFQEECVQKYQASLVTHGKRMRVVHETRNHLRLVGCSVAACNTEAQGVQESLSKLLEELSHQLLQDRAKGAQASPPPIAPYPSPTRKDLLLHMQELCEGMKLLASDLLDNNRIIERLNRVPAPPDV
To be noted: at 0.1 µM.

For assay [11], the target named is T4, Inhibitor of nuclear factor kappa-B kinase subunit epsilon (Homo sapiens). To be noted: at 1 µM.
Assay [12] deals with T5, Serine/threonine-protein kinase Nek1 (Homo sapiens) (UniProt Q96PY6).
T5 sequence (whole entry): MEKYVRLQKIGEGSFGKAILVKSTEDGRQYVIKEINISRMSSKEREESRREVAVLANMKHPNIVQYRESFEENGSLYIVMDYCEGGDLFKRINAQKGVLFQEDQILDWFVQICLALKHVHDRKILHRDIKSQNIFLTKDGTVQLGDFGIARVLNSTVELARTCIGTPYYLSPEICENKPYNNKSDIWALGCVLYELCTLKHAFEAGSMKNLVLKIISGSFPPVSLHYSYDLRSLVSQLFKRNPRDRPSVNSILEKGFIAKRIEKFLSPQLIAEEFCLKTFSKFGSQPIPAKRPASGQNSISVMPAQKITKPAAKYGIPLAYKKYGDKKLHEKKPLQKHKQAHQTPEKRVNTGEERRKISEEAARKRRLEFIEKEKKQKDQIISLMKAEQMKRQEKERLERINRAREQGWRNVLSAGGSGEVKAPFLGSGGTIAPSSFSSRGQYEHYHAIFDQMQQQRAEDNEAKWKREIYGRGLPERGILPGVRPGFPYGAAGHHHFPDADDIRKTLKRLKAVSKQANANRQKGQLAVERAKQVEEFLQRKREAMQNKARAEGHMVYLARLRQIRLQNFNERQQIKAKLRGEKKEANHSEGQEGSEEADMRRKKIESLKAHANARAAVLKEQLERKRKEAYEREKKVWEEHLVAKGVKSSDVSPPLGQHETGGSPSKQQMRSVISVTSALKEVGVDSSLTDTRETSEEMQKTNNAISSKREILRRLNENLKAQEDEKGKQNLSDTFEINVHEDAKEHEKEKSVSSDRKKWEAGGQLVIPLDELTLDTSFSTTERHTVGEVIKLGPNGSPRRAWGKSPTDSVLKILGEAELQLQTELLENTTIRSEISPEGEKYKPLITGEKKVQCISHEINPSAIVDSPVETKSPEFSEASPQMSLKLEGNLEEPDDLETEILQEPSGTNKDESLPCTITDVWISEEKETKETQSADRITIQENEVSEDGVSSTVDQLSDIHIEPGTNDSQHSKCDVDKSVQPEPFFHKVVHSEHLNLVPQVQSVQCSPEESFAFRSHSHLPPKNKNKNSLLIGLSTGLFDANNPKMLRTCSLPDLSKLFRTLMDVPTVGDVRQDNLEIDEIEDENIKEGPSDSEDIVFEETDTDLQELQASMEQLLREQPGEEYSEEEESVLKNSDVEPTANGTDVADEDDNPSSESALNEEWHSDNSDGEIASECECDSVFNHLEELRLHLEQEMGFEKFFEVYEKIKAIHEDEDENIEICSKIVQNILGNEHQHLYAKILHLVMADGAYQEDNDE
As to conditions: at 0.1 µM.

Assay [13] concerns the target T5, Serine/threonine-protein kinase Nek1 (Homo sapiens). To be noted: at 1 µM.
Assay [14] concerns the target T6, Serine/threonine-protein kinase Nek2 (Homo sapiens) (UniProt P51955).
T6 sequence (whole entry): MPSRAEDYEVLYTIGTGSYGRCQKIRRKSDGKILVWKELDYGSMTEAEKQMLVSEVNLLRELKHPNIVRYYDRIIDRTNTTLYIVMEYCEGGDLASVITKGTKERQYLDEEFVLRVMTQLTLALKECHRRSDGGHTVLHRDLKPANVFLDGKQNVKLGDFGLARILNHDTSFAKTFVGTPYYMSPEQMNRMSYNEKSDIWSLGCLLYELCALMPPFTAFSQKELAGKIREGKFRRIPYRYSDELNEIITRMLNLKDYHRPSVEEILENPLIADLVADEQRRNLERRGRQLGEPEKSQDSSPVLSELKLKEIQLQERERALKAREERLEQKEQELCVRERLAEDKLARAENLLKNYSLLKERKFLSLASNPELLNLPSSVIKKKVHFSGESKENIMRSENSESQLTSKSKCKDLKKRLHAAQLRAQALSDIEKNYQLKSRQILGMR
As to conditions: at 0.1 µM.

Assay [15] addresses T6, Serine/threonine-protein kinase Nek2 (Homo sapiens). To be noted: at 1 µM.
The target in assay [16] is Serine/threonine-protein kinase Nek6 (Homo sapiens) (UniProt Q9HC98). To be noted: at 0.1 µM.
Assay [17] has the same target. To be noted: at 1 µM.
The target in assay [18] is Serine/threonine-protein kinase Nek7 (Homo sapiens) (UniProt Q8TDX7). As to conditions: at 0.1 µM.
Assay [19] shares this target. To be noted: at 1 µM.
For assay [20], the target named is T7, Serine/threonine-protein kinase Nek9 (Homo sapiens) (UniProt Q8TD19).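 Also: reported value is the mean percent inhibition of NEK9.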
T7 sequence (whole entry): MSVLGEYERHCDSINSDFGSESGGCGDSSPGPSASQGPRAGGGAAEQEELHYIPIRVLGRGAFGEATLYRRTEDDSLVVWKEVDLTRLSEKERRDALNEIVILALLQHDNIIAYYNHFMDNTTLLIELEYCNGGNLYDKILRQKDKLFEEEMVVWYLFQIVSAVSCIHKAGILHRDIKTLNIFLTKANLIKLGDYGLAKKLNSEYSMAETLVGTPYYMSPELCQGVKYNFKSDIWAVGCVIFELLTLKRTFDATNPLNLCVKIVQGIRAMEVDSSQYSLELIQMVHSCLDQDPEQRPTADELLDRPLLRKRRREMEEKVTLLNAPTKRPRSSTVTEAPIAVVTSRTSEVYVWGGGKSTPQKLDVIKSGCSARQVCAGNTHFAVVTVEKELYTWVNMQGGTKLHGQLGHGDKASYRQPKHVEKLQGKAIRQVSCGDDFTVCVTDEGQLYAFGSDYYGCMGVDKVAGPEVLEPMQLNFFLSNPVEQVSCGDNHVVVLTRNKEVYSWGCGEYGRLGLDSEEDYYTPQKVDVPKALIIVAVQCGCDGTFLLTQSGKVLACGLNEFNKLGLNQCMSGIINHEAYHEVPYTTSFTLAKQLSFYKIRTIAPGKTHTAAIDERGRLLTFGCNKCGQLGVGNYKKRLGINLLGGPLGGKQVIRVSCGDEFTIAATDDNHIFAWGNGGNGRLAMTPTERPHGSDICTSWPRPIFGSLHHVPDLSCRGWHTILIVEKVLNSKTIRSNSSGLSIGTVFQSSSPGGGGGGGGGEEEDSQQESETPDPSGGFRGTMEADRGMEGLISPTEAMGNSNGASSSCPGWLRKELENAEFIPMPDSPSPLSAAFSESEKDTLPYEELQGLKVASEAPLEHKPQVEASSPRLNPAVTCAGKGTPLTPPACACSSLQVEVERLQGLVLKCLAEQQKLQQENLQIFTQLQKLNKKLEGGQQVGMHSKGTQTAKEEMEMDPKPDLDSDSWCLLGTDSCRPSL
As to conditions: at 0.1 µM.

Chain of Serine/threonine-protein kinase Nek6 (Homo sapiens) (Q9HC98 whole entry): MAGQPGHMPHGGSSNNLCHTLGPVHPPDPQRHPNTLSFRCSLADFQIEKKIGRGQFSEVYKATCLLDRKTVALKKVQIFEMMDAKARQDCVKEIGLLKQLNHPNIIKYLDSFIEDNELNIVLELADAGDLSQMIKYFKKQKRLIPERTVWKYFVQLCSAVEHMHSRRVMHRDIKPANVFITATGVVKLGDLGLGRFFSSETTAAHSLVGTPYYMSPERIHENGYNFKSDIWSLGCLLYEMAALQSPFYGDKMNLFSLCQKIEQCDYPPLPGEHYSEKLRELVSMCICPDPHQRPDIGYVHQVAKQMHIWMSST
Chain of Serine/threonine-protein kinase Nek7 (Homo sapiens) (Q8TDX7 whole entry, looked up): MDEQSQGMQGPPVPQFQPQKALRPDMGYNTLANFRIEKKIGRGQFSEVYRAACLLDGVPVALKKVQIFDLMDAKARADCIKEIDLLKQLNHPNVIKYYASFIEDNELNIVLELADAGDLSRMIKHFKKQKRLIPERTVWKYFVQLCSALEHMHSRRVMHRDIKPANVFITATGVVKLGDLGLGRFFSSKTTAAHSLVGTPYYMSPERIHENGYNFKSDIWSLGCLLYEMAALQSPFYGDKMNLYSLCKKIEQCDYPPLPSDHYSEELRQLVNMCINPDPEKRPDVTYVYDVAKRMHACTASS
Chain of Casein kinase II subunit alpha (Homo sapiens) (P68400 whole entry, looked up): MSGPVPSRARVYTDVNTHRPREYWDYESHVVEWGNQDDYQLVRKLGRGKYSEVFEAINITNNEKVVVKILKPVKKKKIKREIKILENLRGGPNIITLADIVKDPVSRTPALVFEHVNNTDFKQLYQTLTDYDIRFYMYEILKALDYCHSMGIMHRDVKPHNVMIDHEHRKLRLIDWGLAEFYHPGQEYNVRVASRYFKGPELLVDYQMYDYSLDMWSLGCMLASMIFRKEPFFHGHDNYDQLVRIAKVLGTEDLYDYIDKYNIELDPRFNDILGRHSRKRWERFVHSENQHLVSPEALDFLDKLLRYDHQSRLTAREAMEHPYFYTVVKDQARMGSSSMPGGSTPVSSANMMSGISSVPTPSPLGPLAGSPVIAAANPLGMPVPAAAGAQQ
Chain of Sphingosine kinase 1 (Homo sapiens) (Q9NYA1 whole entry): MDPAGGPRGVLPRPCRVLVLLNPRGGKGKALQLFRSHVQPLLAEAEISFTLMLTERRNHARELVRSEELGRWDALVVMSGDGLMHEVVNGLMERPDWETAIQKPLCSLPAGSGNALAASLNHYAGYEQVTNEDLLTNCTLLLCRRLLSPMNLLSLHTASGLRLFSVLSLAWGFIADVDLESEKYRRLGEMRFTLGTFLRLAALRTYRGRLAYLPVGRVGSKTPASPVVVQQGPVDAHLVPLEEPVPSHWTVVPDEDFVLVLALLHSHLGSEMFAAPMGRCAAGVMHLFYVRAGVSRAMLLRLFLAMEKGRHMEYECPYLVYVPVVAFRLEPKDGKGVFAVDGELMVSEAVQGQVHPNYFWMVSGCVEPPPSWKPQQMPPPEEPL

Usually inhibition stands for the drop in the measured response relative to a control, in per cent. For `COc1cccc(COc2cc(-n3cnc4ccccc43)sc2C(N)=O)c1`, the inhibition in assay [1] was -1.55%; in assay [2], -0.24%; in [3] it was -0.85%; in assay [4] it was 11.6%; in assay [5], -0.53%; in assay [6], 9.44%. Besides, the inhibition is 7.88% in [7]; -0.21% in assay [8]; -0.64% in assay [9]; -2.28% in [10]; -7.06% in [11]; 0.41% in [12]. Also, the inhibition in assay [13] was 4.13%; in assay [14] it was 8.56%; in assay [15], 1.43%; in assay [16] it was 1.63%; in assay [17], -0.37%; in assay [18] it was 0.3%. Also, the inhibition in assay [19] turned out to be 0.66%; in [20], 0.4%.
